In PubChem BioAssay (NCI) one finds growth inhibition data, which are given here for 21 compounds.

This is part of a sample that, as a whole, favours compounds with a hit. Of some 79,000 tested, about 15% had one in any assay. A number with no mark means an inactive call. Calls of active or inactive are those of the source. Cut-off read from the data, not from the text of the source: active = growth inhibition above about 70%; inactive = the rest.

A short description of assay [1]: NCI Yeast Anticancer Drug Screen. Data for the rad50 strain (AID 155).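 Note: 0% = growth of vehicle-only cultures of the same strain.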 To be noted: S. cerevisiae rad50 strain growth inhibition, stronger effect = higher value; at 50.0 µM unless noted. The method, boiled down: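 A DNA repair-deficient yeast mutant serves as the test organism; compound-induced growth inhibition is calculated against vehicle-treated cells.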
A short description of assay [2]: NCI Yeast Anticancer Drug Screen. Data for the mec2-1 strain (AID 157). Particulars: S. cerevisiae mec2-1 strain, stronger effect = higher value; at 50.0 µM unless noted. The method, boiled down: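 Yeast mec2-1 mutant treated with compound. Readout: growth inhibition vs vehicle controls.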
The nature of assay [3]: NCI Yeast Anticancer Drug Screen. Data for the sgs1 mgt1 strain (AID 161).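 Note: 0% = growth of cultures given vehicle only.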 Particulars: S. cerevisiae sgs1 mgt1 strain, stronger effect = higher value; at 50.0 µM unless noted. A digest of the protocol: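 Test agents were incubated with a DNA-repair-mutant yeast strain. Growth was then read and compared against vehicle-treated controls.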
Assay [4] is described as follows: NCI Yeast Anticancer Drug Screen. Data for the cln2 rad14 strain (AID 165).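 Note: 0% = growth equal to vehicle treated cultures.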 To be noted: S. cerevisiae cln2 rad14 strain, stronger effect = higher value; at 50.0 µM unless noted. The method, boiled down: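 cln2 rad14 yeast strain; compound exposure; growth inhibition read vs vehicle controls.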
The nature of assay [5]: NCI Yeast Anticancer Drug Screen. Data for the bub3 strain (AID 167). To be noted: S. cerevisiae bub3 mutant strain, stronger effect = higher value; at 50.0 µM unless noted. A digest of the protocol: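 Inhibition values come from growth of compound-treated mutant yeast normalised to vehicle-treated controls.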
Assay [6] is described as follows: NCI Yeast Anticancer Drug Screen. Data for the mlh1 rad18 strain (AID 175). Particulars: S. cerevisiae mlh1 rad18 strain growth inhibition, stronger effect = higher value; at 50.0 µM unless noted. A digest of the protocol:
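Yeast w/ defined DNA-repair lesions; compound exposure; growth vs vehicle controls → % inhibition.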

Take `COc1cccc(/C=C/C(C)=N/NC(N)=O)c1`: the growth inhibition is 6.5% in assay [1]; 0.25% in assay [2]; 5.5% in assay [3]; -7.1% in assay [4]; 6.35% in assay [5]; 8.65% in assay [6].

Consider `C=CCOC(=O)CCCC1=NC2=CC=CC3=NC(C)=NC(=N1)N23`, for which the growth inhibition was -1.1% in assay [1]; 2.35% in assay [2]; 1.45% in assay [3]; 12.2% in assay [4]; -17.3% in assay [5]; 1.2% in assay [6].

Turning to `O=C(Nc1ccc(Cl)cc1)NC1OC(=O)C(Cl)=C1Cl` (stereo unspecified), the growth inhibition in assay [1] was 23.4%; in assay [2], 9.3%; in assay [3], 8.55%; in assay [4], -17.9%; in assay [5] it was 3.5%; in assay [6], 23.1%.

For the compound `CCN1c2ccccc2CC(CCCN(C)C)(C(N)=O)c2ccccc21` (stereo unspecified), the growth inhibition is 3.8% in assay [1]; 12.3% in assay [2]; 18.2% in assay [3]; 9.45% in assay [4]; -1.85% in assay [5]; -8.25% in assay [6].

Take `O=Nc1ccc2ccccc2c1N=Nc1ccccc1C(=O)O`: the growth inhibition in assay [1] was 20.5%; in assay [2], 72.5% (active); in assay [3] it was 45.6%; in assay [4] it was 14.3%; in assay [5] it was 53%; in assay [6] it was 35.8%.

On to `CC1(C)CNC[C@]2(C)OCCCO[C@@]3(C)CNCC(C)(C)NC(=O)[C@](C)(CNCC(C)(C)NC3=O)OCCCO[C@](C)(CNCC(C)(C)NC2=O)C(=O)N1`, for which the growth inhibition is -33.2% in assay [1]; -22.2% in assay [2]; -32.1% in assay [3]; 0.5% in assay [4]; -17.1% in assay [5]; -46.2% in assay [6].

Consider `O=C1CN(CCc2ccccc2)CC(=O)N2C(c3ccccc3)CCCN12` (stereo unspecified), for which the growth inhibition in assay [1] is 62.7%; in assay [2], 38.5%; in assay [3], 65.2%; in assay [4], 42.2%; in assay [5], 52%; in assay [6], 43.4%.

In the case of `C1=C(Nc2ccccc2)C(=Nc2ccccc2)C=C(Nc2ccccc2)C1=Nc1ccccc1`, the growth inhibition in assay [1] was -17.2%; in assay [2], -4.25%; in assay [3], -3.1%; in assay [4], 7.1%; in assay [5] it was 1.65%; in assay [6] it was 5.4%.

Consider `CN(C)c1ccc(/C=N/Nc2nc3ccccc3c(=O)n2-c2ccccc2)cc1`, for which the growth inhibition in assay [1] was -3.05%; in assay [2], -16.1%; in assay [3], 6.55%; in assay [4], 17.9%; in assay [5] it was 26.1%; in assay [6] it was -3.7%.

As for `CC(C)COC(=O)c1ccccc1`, the growth inhibition was 35% in assay [1]; 7.95% in assay [2]; 20.1% in assay [3]; -18.4% in assay [4]; -9.6% in assay [5]; 3.6% in assay [6].

As for `O=C(OCc1ccccc1CN1CCCCC1)c1cccc(Cl)c1`, the growth inhibition in assay [1] was -2.85%; in assay [2] it was -7.7%; in assay [3], -6.3%; in assay [4], -10.3%; in assay [5] it was 7.35%; in assay [6] it was 2.3%.

As for `Cc1ccccc1C(c1ccccc1Cl)[N+](C)(C)C` (stereo unspecified), the growth inhibition in assay [1] is 35%; in assay [2] it was 14.7%; in assay [3], 27.1%; in assay [4], 19.2%; in assay [5] it was -3.95%; in assay [6] it was 43.1%.

In the case of `COc1cc(CC(C(=O)O)C(C)C(=O)c2ccc3c(c2)OCO3)cc(OC)c1OC` (stereo unspecified), the growth inhibition in assay [1] was -4.75%; in assay [2], 0.1%; in assay [3], -11.9%; in assay [4] it was -24.6%; in assay [5], -10.4%; in assay [6], -15.8%.

For the compound `CC(=O)c1ccc2c(c1)NC(=O)CC(C)N2` (stereo unspecified), the growth inhibition in assay [1] is 0.65%; in assay [2], -1.25%; in assay [3], 11.9%; in assay [4], -25.6%; in assay [5], 5.05%; in assay [6], 0.3%.

In the case of `O=C(O)/C=C/C(=O)NCCCCCCNC(=O)/C=C/C(=O)O`, the growth inhibition in assay [1] is 4.55%; in assay [2], -26.4%; in assay [3], 2%; in assay [4], -8.7%; in assay [5], -16.9%; in assay [6], -15.1%.

As for `CCC(CC)/C(=N/Nc1ccc([N+](=O)[O-])cc1[N+](=O)[O-])C1=CCCCC1`, the growth inhibition in assay [1] is -8.3%; in assay [2], -12.1%; in assay [3], -5.1%; in assay [4] it was -24.1%; in assay [5], -7.3%; in assay [6] it was -15.7%.

Take `COc1cc(O)c(C/C=C/c2ccccc2)cc1O`: the growth inhibition in assay [1] is 49.6%; in assay [2] it was 21.4%; in assay [3], 27.6%; in assay [4] it was -12.3%; in assay [5] it was 29.1%; in assay [6], 64.9%.

`COc1ccc(-c2sc(/N=C/c3ccc(N(C)CCC#N)cc3)c(C#N)c2C)cc1OC`: the growth inhibition in assay [1] was 4%; in assay [2], -1.05%; in assay [3], 28.1%; in assay [4], 16.4%; in assay [5], 18.3%; in assay [6] it was 15.3%.

As to `CN(C)c1ccc(N)c(N)c1`, the growth inhibition is -13.5% in assay [1]; -34.8% in assay [2]; -4.45% in assay [3]; 12.1% in assay [4]; 5.95% in assay [5]; -12.9% in assay [6].

Take `NCCNc1ccccc1`: the growth inhibition in assay [1] is -32.9%; in assay [2] it was -62%; in assay [3] it was -42.2%; in assay [4], 6.6%; in assay [5] it was -20.4%; in assay [6] it was -22.9%.

Regarding `CCN(CC)OC(=O)/C=C/c1ccccc1`, the growth inhibition in assay [1] is 2.05%; in assay [2] it was 5.5%; in assay [3], -10.3%; in assay [4], 20.2%; in assay [5], -3.3%; in assay [6], -4.45%.
